Assay outcomes (PubChem BioAssay)
This is a sample that favours compounds with a hit; in the whole collection about 1.2% have one here.
GSH bead fluor – compound fluorescence on glutathione beads, profiling panel, artefact control, biophysical, 488/530 nm, flow cytometry; fluorescence (KMESF) at 10 µM; GSH beads flow cytometry, compound fluorescence 488/530 nm; hits give high values; hit rate 0.25% among 190,000; in the data active = fluorescence above about 89;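 note: glutathione beads carrying GST-tagged Bcl family fusion proteins plus one bare bead set; values are compound well signal with DMSO vehicle wells as background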
Avidin bead fluor – green autofluorescence of compounds with avidin beads – biophysical, 488/530 nm, flow cytometry, artefact control, profiling panel. compound fluorescence 488/530 nm; hits give high values. fluorescence (KMESF) at 10 µM. hit rate 0.38% among 220,000; in the data active = fluorescence above about 47
RGS7-Gao reg – RGS7-Galphao binding modulators, primary screen, biochemical, multiplexed bead flow cytometry; Guanine nucleotide-binding protein G(o) subunit alpha (Homo sapiens), P09471; actives lie on both sides; binding response (% of control), % at 10 µM; hit rate 0.35% among 220,000; in the data active = binding response below about 49% or above about 150%;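 note: fluorescent Galphao held in activated GDP-AlF4 state binding bead-coupled RGS7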
Target sequence (P09471 whole entry, looked up): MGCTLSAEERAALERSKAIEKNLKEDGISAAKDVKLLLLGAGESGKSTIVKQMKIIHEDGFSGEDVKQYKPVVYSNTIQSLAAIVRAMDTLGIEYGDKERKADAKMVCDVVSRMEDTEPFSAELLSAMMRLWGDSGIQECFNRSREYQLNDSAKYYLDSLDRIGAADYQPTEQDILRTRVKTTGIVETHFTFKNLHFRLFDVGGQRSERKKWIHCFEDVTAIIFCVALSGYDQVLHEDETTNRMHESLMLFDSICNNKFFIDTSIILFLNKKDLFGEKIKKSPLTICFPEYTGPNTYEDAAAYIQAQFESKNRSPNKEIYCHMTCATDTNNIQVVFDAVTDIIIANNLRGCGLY
RGS8-Gao reg – RGS8-Galphao binding modulators, primary screen, biochemical, multiplexed bead flow cytometry. hit rate 0.34% among 220,000. actives lie on both sides. response (percent of control binding), % at 10 µM; in the data active = response below about 60% or above about 140%; inactive = in between;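 note: Galphao activated as the GDP aluminium fluoride complex binding bead-coupled RGS8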
RGS16-Gao – modulators of RGS16 binding to Galphao, primary screen, biochemical, human proteins, multiplexed bead flow cytometry; bead-based flow cytometry RGS16-Galphao binding, fluorescence; actives lie on both sides; binding response (% of control), % at 10 µM; hit rate 0.38% among 220,000; Regulator of G-protein signaling 16 (Homo sapiens) + Guanine nucleotide-binding protein …;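 note: Galphao activated by GDP with aluminum fluoride before binding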
RGS4-Gao reg – modulators of RGS4 binding to Galphao, primary screen, biochemical, multiplexed bead flow cytometry | AID 1415, 2008 | binding response (% of control), % at 10 µM | hit rate 0.33% among 220,000 | Guanine nucleotide-binding protein G(o) subunit alpha (Homo sapiens), P09471 | actives lie on both sides; in the data active = binding response below about 49% or above about 150%; inactive = in between;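 note: fluorescent Galphao activated with aluminum fluoride binding bead-coupled RGS4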
RGS-Gao – modulators of RGS–Galpha-o binding, primary screen, biochemical, multiplexed beads, flow cytometry, RGS4/7/8/16/19 | shares compounds with RGS16-Gao | multiplexed bead flow cytometry | RGS4–Galpha-o binding response, % at 10 µM | hit rate 99% among 1,600 | AID 1504, 2009;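 note: fluorescently labeled Galpha-o bound to GDP with aluminium fluoride binding biotinylated RGS beads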
Avidin counter – disruption of biotin probe capture by avidin, counter-screen for RGS protein interaction modulators, biochemical, flow cytometry, bead-based | shares compounds with RGS16-Gao | streptavidin beads, fluorescein-biotin binding | inhibition, % at 10 µM | 1,700 tested, under 10 active | AID 1783, 2009;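 active = inhibition above 50%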;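 note: median green fluorescence of gated singlet beads compared with DMSO control wells; 0% = DMSO wells and 100% = complete loss of bead fluorescence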
RGS8-Gao single – RGS8-Galphao binding modulators, confirmation, biochemical, multiplexed bead flow cytometry, single concentration; shares compounds with RGS16-Gao; bead-based flow cytometry RGS8-Galphao binding, fluorescence; actives lie on both sides; binding response (% of control), % at 10 µM; hit rate 3% among 1,700; AID 1836, 2009; in the data active = binding response below about 72% or above about 130%; inactive = in between;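 note: Galphao activated as GDP AlF4 complex before binding bead RGS8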
RGS7-Gao confirm – RGS7-Galphao binding modulators, confirmation, biochemical, multiplexed bead flow cytometry, single concentration. shares compounds with RGS16-Gao. bead-based flow cytometry RGS7-Galphao binding; actives lie on both sides. response (percent of control binding), % at 10 µM. hit rate 7.8% among 1,700; in the data active = response below about 75% or above about 130%; inactive = in between;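 note: fluorescent Galphao activated with GDP and aluminum fluoride binding bead-coupled RGS7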
RGS16-Gao single – modulators of RGS16-Galphao protein binding, confirmation, biochemical, single concentration, multiplexed bead flow cytometry. hit rate 4% among 1,700. response (% of control binding), % at 10 µM. AID 1838, 2009. bead-based flow cytometry; actives lie on both sides. shares compounds with RGS16-Gao; in the data active = response below about 74% or above about 130%; inactive = in between;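 note: Galphao activated as the GDP aluminium fluoride complex binding bead-coupled RGS16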
RGS4-Gao single – modulators of RGS4-Galphao protein binding, confirmation, biochemical, single concentration, multiplexed bead flow cytometry. actives lie on both sides. binding response (% of control), % at 10 µM. hit rate 4% among 1,700. shares compounds with RGS16-Gao. AID 1840, 2009; in the data active = binding response below about 74% or above about 130%; inactive = in between
RGS19-Gao single – regulators of RGS19-Galphao binding, confirmation, biochemical, single point, multiplexed bead flow cytometry | shares compounds with RGS16-Gao | hit rate 5% among 1,700 | AID 1841, 2009 | bead-based flow cytometry RGS19-Galphao binding; actives lie on both sides | response (percent of control binding), % at 10 µM; in the data active = response below about 50% or above about 160%; inactive = in between;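 note: 100% = no compound control and 0% = blank background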
* hit, by the source's call; [ ] = another dose, or the depositor's remark. Unless noted, the rule behind the calls is not given here.

What do the screens show for `O=C(Cn1nnc(-c2cccs2)n1)NCc1cccs1`?
GSH bead fluor: 13; Avidin bead fluor: 24; RGS7-Gao reg: 99.8; RGS8-Gao reg: 101.2; RGS16-Gao: 101.5; RGS4-Gao reg: 100.6

What do the screens show for `O=C(CCCCn1c(=O)c2ccccc2n(Cc2ccc(F)cc2)c1=O)NCc1ccco1`?
GSH bead fluor: 19; Avidin bead fluor: 7; RGS7-Gao reg: 101.1; RGS8-Gao reg: 97.8; RGS16-Gao: 99.2; RGS4-Gao reg: 95.1

How did O=C(C1=C[C@H](c2ccc3c(c2)OCO3)C[C@H](OCc2ccc(CO)cc2)O1)N1CCN(Cc2ccc3c(c2)OCO3)CC1 do in these assays?
GSH bead fluor: 20; Avidin bead fluor: 7; RGS7-Gao reg: 67.4; RGS8-Gao reg: 105.2; RGS16-Gao: 97.5; RGS4-Gao reg: 84.4

What do the screens show for `CC(C)n1c(-c2cccnc2)nc2cnccc21`?
GSH bead fluor: 17; Avidin bead fluor: 32; RGS7-Gao reg: 121.5; RGS8-Gao reg: 140.2*[activator]; RGS16-Gao: 214.1; RGS4-Gao reg: 122.4; RGS-Gao: 122.4*

How did FC(F)(F)c1cc(Cl)c2nnc(-c3cccnc3)n2c1 do in these assays?
GSH bead fluor: 10; Avidin bead fluor: 3; RGS7-Gao reg: 96.2; RGS8-Gao reg: 97.0; RGS16-Gao: 97.7; RGS4-Gao reg: 99.4

How did COc1cc(NC(=O)c2ccc(COc3ccccc3Br)o2)cc(OC)c1OC do in these assays?
GSH bead fluor: 30; Avidin bead fluor: 77*; RGS7-Gao reg: 126.4; RGS8-Gao reg: 111.8; RGS16-Gao: 208.3*[activator]; RGS4-Gao reg: 148.8; RGS-Gao: 148.8*; Avidin counter: 2.4; RGS8-Gao single: 95.7; RGS7-Gao confirm: 91.4; RGS16-Gao single: 93.7; RGS4-Gao single: 95.4; RGS19-Gao single: 81.6
